{"source": "PubChem BioAssay", "note": "The source made the active and inactive calls."}
{"experiment": "resazurin metabolic signal in HepG2 cells – cell-based, resazurin fluorescence, 24 h, PK04 Diversity Set, profiling panel (AID 1172); note: test concentration not given here", "conditions": "HepG2 viability, higher = more signal"}
{"compound": "COCCCNC(=O)[C@@H]1c2ccccc2C(=O)N(Cc2ccccc2C(F)(F)F)[C@H]1c1ccc(CO)cc1", "z-score": 0.816}
{"compound": "NC(=O)N1C(=O)C2C(C1=O)C1C=C(CCCO)C2C(c2cccs2)N1Cc1cc2c(cc1Br)OCO2", "note": "(stereo unspecified)", "z-score": 0.652}
{"compound": "CCOC(=O)C[C@H]1[C@H](OC(=O)c2ccccc2-c2ccccc2)[C@@H](NC(=O)CC(C)C)c2cc(OCCCO)ccc2N1C(=O)c1ccc2ccccc2n1", "z-score": -0.208}
{"compound": "CN1C(=O)C2C=CC(C(O)C3CCCCC3)N(N3CCCCC3)C2C1=O", "note": "(stereo unspecified)", "z-score": -0.435}
{"compound": "CO[C@H]1O[C@H](CO)[C@@H](OC(=O)Nc2ccc(C(F)(F)F)cc2)[C@H](OC(=O)Nc2ccc3c(c2)OCO3)[C@H]1OC(=O)Nc1ccc2c(c1)OCO2", "z-score": -1.9}
{"compound": "NCCCCCCNC(=O)[C@@H]1C[C@@H]2C(=O)N3CCC[C@H]3C(=O)N2[C@@H]1c1ccc(O)cc1", "z-score": -0.0529}
{"compound": "COC(=O)C(CC#Cc1ccc2c(c1)[C@]1(C(=O)N2)[C@H](C(=O)O)[C@H]2C(=O)O[C@H](c3ccccc3)[C@H](c3ccccc3)N2[C@@H]1c1ccccc1OCCO)C(=O)OC", "z-score": 0.289}
{"compound": "CCOC(=O)[C@H]1C/C=C/C[C@H](C(=O)OCC)C(=O)O[C@H]2[C@@H](OC)O[C@H](CO)[C@@H](OC(=O)CCc3ccccc3)[C@@H]2OC1=O", "z-score": -0.144}
{"compound": "C[C@]12C(=O)N(CCCCCCO)[C@@H]3C(=O)N(c4ccc(Cl)cc4)CC=CC31O[C@@H]1/C=C\\CCCOC(=O)C12", "note": "(stereo partly specified)", "z-score": -0.578}
{"experiment": "budding yeast growth changes without added modifier – OD600, strain BY4716, 24 h, basal condition, primary screen (AID 1173)", "conditions": "S. cerevisiae BY4716 growth, OD600, 24 h; higher = more signal, called active from +8 up or from −8 down"}
{"compound": "O=C1c2ccccc2[C@](Cc2ccccc2I)(C(=O)NCc2ccccc2)[C@H](c2ccc(CO)cc2)N1C1CCCCC1", "z-score": "-0.453 (inactive)"}
{"compound": "COc1ccc(C(O)C2C=CC3C(=O)N(C)C(=O)C3N2N2CCCCC2)cc1", "note": "(stereo unspecified)", "z-score": "0.381 (inactive)"}
{"compound": "C=C1C2CC3C(=C4C(CO[C@@H]4[C@H]4CCCN4S(=O)(=O)c4ccccc4[N+](=O)[O-])C4C(=O)N(C)C(=O)C34)CC2C(=O)N1C", "note": "(stereo partly specified)", "z-score": "-1.05 (inactive)"}
{"compound": "COCCOC(=O)N1C(=O)[C@@]2(c3cc(C#CC4=CCCCC4)ccc31)[C@H](c1ccc(O)cc1)N1[C@H](c3ccccc3)[C@H](c3ccccc3)OC(=O)[C@H]1[C@@H]2C(=O)Nc1nc2ccccc2s1", "z-score": "0.175 (inactive)"}
{"compound": "C[C@H]1C2=C3C(CC[C@H]4C(OCc5ccc(F)cc5C(F)(F)F)OC[C@](C)([C@@H]34)N(C(=O)OC(C)(C)C)C2)C(CO)C1CO", "note": "(stereo partly specified)", "z-score": "0.964 (inactive)"}
{"compound": "COCCOC(=O)N1C(=O)[C@@]2(c3cc(C#CC4(O)CCCCCC4)ccc31)[C@H](C(=O)N1CCCCCCC1)[C@H]1C(=O)O[C@H](c3ccccc3)[C@H](c3ccccc3)N1[C@@H]2c1ccc(OCCO)cc1", "z-score": "0.397 (inactive)"}
{"compound": "COCCOC(=O)N1C(=O)[C@@]2(c3cc(C#CC4(O)CCCCCC4)ccc31)[C@H](C(N)=O)[C@H]1C(=O)O[C@H](c3ccccc3)[C@H](c3ccccc3)N1[C@@H]2c1ccccc1OCCO", "z-score": "0.707 (inactive)"}
{"compound": "CC(=O)N1Cc2ccccc2C[C@]2(N=C(c3ccc(OCCCO)cc3)O[C@@H]2c2ccccc2)C1=O", "z-score": "-0.776 (inactive)"}
{"compound": "O=C1OCC=C[C@H]2OC34C=CCN(c5ccc(Cl)cc5)C(=O)[C@H]3N(CCCCCO)C(=O)[C@@H]4[C@@H]12", "note": "(stereo partly specified)", "z-score": "-1.1 (inactive)"}
{"compound": "C=C(C(=O)CC[C@H](OC(=O)c1cccnc1)c1cccc(OCCO)c1)C(C)C", "z-score": "1.06 (inactive)"}
{"compound": "CC(C)C(O)C1C=CC2C(=O)N(C)C(=O)C2N1N(c1ccccc1)c1ccccc1", "note": "(stereo unspecified)", "z-score": "0.72 (inactive)"}
{"compound": "O=C1O[C@@H](c2ccccc2)[C@@H](c2ccccc2)N2[C@@H](c3ccc(O)cc3)[C@]3(C(=O)Nc4ccccc43)[C@@H](C(=O)Nc3nc4ccccc4s3)[C@H]12", "z-score": "-0.505 (inactive)"}
{"compound": "COC(=O)[C@@]1(Cc2ccc(OC)cc2)[C@H]2c3cc(C(=O)N(C)C)n(Cc4ccccc4)c3C[C@H]2CN1C(=O)c1ccccc1", "z-score": "-0.373 (inactive)"}
{"compound": "CC1CC/C=C\\[C@H]2OC34C=CCN(CCN5CCOCC5)C(=O)[C@H]3N(CCO)C(=O)[C@@H]4C2C(=O)O1", "note": "(stereo partly specified)", "z-score": "-0.158 (inactive)"}
{"compound": "COC(=O)[C@]1(CCS(=O)(=O)c2ccccc2)N=C(c2ccc(OCCCO)cc2)O[C@@H]1c1ccccc1CN=[N+]=[N-]", "z-score": "1.69 (inactive)"}
{"compound": "CC(C)(C)OC(=O)CC[C@]1(C(=O)O)N=C(c2ccc(OCCCO)cc2)O[C@H]1c1ccccc1", "z-score": "-0.739 (inactive)"}
{"compound": "O=C1c2ccccc2[C@@]2(Cc3ccccc3N(C3CC3)C2=O)[C@H](c2ccc(CO)cc2)N1C1CCCCC1", "z-score": "0.979 (inactive)"}
